Bioassay records: PubChem, National Center for Advancing Translational Sciences (NCATS)
The list is not random: actives were taken first. Their share in the collection is about 7.3%.
SMN2 splice enh: enhancers of SMN2 splice variant expression | HEK293 SMN2-luciferase splicing reporter, luminescence, 30-36 h | Potency, µM (top dose mostly 46.1 µM), for the others: top-dose activity change, positive = activation, hits mostly activators | 210,000 compounds, 2.8% hits; also: % of control where 0% means no effect; nearly all actives have a fitted effect of over 55% in size
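HEK293 cells carry an SMN2 […]–luciferase reporter in which exon 7 inclusion puts luciferase in frame. Cells were plated 10-12 h before compound addition, then incubated 30-36 h at 37C. ONE-Glo luminescence was read; sodium butyrate at 4.5 mM final served as control.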
ELG1 genotox: induces genotoxicity in HEK293T cells with luciferase-tagged ELG1. 330,000 compounds, 1.3% hits. Potency, µM (top dose mostly 46 µM), for inactives: at the top dose activity change, positive = activation, actives largely listed as activators. HEK293T ELG1-luciferase reporter, luminescence, 16 h; also: % of control where 0% means no effect; nearly all actives have a fitted effect of over 60% in size
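HEK293T cells expressing luciferase-tagged ELG1 were exposed to compound or DMSO vehicle for 16 hr at 37 °C and 5% CO2. Luciferase activity was then measured with ONE-Glo after 30 min at room temperature.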
NPC1 prom act: activators of NPC1 promoter; Huh7 NPC1 promoter luciferase reporter, 24 h; Potency, µM (titrated, usually from 9.22 µM), for inactives: top-dose activation, hits mostly activators; 320,000 compounds, 2.4% hits; also: % of control where 0% means no effect; nearly all actives have a fitted effect of over 60% in size
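Compounds in DMSO were transferred onto Huh7 NPC1-luciferase reporter cells pre-incubated 2 h; after 24 h at 37 °C, Amplite reagent was dispensed and luminescence recorded 10 min later.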
FLuc modulator: counter-screen for miR-21 project: firefly luciferase inhibitors or activators; P08659; purified FLuc, Km substrates, luminescence inhibition; Potency, µM (highest dose often 57.5 µM), inactives show top-dose activity change, negative = inhibition, hits mostly inhibitors; 360,000 compounds, 6.9% hits;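 also: plate controls were vehicle for no effect and reference inhibitor for full effect; nearly all actives have a fitted effect of over 55% in size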
Target sequence (P08659 whole entry, looked up): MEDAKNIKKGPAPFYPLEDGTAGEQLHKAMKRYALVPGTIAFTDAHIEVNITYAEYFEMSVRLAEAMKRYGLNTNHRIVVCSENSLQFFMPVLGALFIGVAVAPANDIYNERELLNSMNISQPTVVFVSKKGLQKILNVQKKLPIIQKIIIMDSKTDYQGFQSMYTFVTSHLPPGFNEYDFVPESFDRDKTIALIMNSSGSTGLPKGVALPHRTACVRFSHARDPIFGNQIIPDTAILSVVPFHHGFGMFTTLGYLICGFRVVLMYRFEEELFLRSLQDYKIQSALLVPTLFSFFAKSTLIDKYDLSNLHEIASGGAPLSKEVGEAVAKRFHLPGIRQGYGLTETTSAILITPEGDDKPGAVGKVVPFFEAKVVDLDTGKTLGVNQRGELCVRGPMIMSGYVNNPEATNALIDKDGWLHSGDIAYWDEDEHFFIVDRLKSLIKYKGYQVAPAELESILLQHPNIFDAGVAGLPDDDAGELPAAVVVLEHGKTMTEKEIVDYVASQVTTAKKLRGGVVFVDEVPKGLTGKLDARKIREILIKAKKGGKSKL
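Purified P. pyralis luciferase, 10 nM final, with Km-level 10 uM D-luciferin and 10 uM ATP in 50 mM Tris acetate pH 7.5, 10 mM Mg acetate, 0.01% Tween-20, 0.05% BSA; 6-point qHTS titration about 60 µM downward; luminescence read.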
uPA surface inh: cell surface uPA generation inhibition | cell surface uPA generation assay, qHTS | Potency, µM (series often up to 38.3 µM), without a hit: at the highest dose activity change, negative = inhibition, most hits filed as inhibitors | 330,000 compounds, 0.31% hits; active = well fitted inhibition curve with a large enough effect; inconclusive = small, poorly fitted or top-dose-only effect; inactive = no such curve, though single readings can be large or run the other way; tested in mouse RAW 264.7 cells; also: % is scaled to controls: 0 for no effect and ±100 for the full control effect; nearly all actives have a fitted effect of over 55% in size
Rab9 prom act: activates the Rab9 promoter. Huh7 Rab9 promoter-luciferase reporter, luminescence, 24 h. Potency, µM (doses to about 9.22 µM), inactives show at the top dose activation, negative = inhibition, hits mostly activators. 320,000 compounds, 2.8% hits. AID 485297; also: % of control where 0% means no effect; nearly all actives have a fitted effect of over 60% in size
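Measured in stably transfected Huh7 cells bearing a Rab9 promoter–luciferase construct: 24 h compound treatment at 37 °C, followed by luminescence detection.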
* hit, by the source's call; ? = inconclusive; . = not tested or not shown; [ ] = another dose, or the depositor's remark. Unless noted, calls follow the shape of the dose curve; as a rule, active = well fitted curve in the direction sought with a large enough effect; inconclusive = small, poorly fitted or top-dose-only effect, or another doubt; inactive = no such curve, though single readings can be large; an effect the other way counts as inactive or inconclusive. Potency is read from the fitted curve at half-maximal effect.

SMILES	SMN2 splice enh	ELG1 genotox	NPC1 prom act	FLuc modulator	uPA surface inh	Rab9 prom act
N#CC1=C2Sc3ccccc3N2CCCC1=O	6%	?	?	-19%	0%	?
Fc1ccc(Nc2ccc(-c3ccc(F)cc3)nn2)cc1	.	12%	?	5.4µM*	-6%	3.2µM*
CC(C)(C)c1ccc(C(=O)NC(=S)N2CCCC2)cc1	.	1%	4%	9.5µM*	-3%	-7%[1.84 µM]
O=C(c1ccc(-c2ccc(Cl)cc2Cl)o1)N1CCOCC1	22µM*	?	3.2µM*	8.5µM*	?	3.2µM*
Cc1ccc2cccc(N=Cc3c(C)[nH]n(-c4ccccc4)c3=O)c2n1	.	?	1%	17µM*	-7%	-4%
CC(C)(C)c1ccc2c(c1)C(=O)c1ccccc1C2=O	.	?	0.89µM*	1.3µM*	-12%	0.56µM*
CCS(=O)(=O)c1ccc(-c2csc(-c3ccccc3)n2)c(Cl)c1Cl	-50%	21µM*	8%	24µM*	-9%	-1%
CCc1ccc(C(=O)COC(=O)c2cccs2)cc1	-11%	4.5µM*	2.5µM*	0.19µM*	16%	1.4µM*
CCN1c2ccccc2-c2nc(SCC(=O)Nc3ccc(C)c(Cl)c3)ncc2S1(=O)=O	.	.	.	0%	.	.
Cc1ccn2c(Nc3ccc4c(c3)OCCO4)c(-c3cccs3)nc2c1	-2%	.	.	9.5µM*	.	.
c1ccc2nc(-c3ccc(N4CCOCC4)cc3)ccc2c1	?	?	0.25µM*	0.27µM*	-8%	0.1µM*
Cc1[nH]n(-c2cccc(Cl)c2)c(=O)c1C=NCC(C)C	13µM*	21µM*	3.2µM*	24µM*	4%	2.8µM*
CCc1cc(C(=O)NCC(c2cccs2)N2CCOCC2)sc1C (centres undefined)	.	-1%	-5%	4%	6%	-3%
O=C(CC1C(=O)NCCN1Cc1cccc(F)c1)NC1CCCCC1 (centres undefined)	.	8%	-3%	0%	6%	2%
COc1ccc2nc(NC(=O)CN3CCOCC3)sc2c1	10%	?	15%	?	-5%	27%
CCC(C)c1ccc(NC(=O)CSc2nncn2N)cc1 (centres undefined)	-11%	?	16%	?	-2%	6%
CC1=NOC(=O)/C1=C/c1ccc(O)c(Cl)c1	.	0%	0%	?	1%	-7%
CC1=NOC(=O)/C1=C/c1ccc(-c2ccc(Cl)cc2)o1	-16%	-13%	-3%	8.5µM*	.	-4%
O=C(Nc1ccc(O)cc1C(=O)O)c1cccc(Br)c1	-6%	-1%	2%	21µM*	-1%	6%
O=c1c2[nH]c3ccccc3c2ncn1CCC1=CCCCC1	24%	12%	2.5µM*	1%	-1%	?
CN(C)/C=C1/Oc2c(ccc3ccccc23)C1=O	-22%	0%	10%	?	4%	-5%
O=C(O)c1ccc(N/N=C/c2c(F)cccc2Cl)cc1	.	0.29µM*	?	0.3µM*	2%	1.3µM*
Cc1ccc(Cl)cc1-n1nnc(-c2nsc(NC(=O)c3ccccc3Cl)n2)c1C	-25%	.	.	12µM*	.	.
CC(=O)NC1=NC(=O)/C(=C/c2cn(C(C)=O)nc2-c2ccccc2)S1	7%	-16%	7%	-17%	10%	0%
FC(F)C(F)(F)C1=CC(c2ccccc2)=NCCN1	1%	1%	-4%	3%	-7%	6%
SMILES	SMN2 splice enh	ELG1 genotox	NPC1 prom act	FLuc modulator	uPA surface inh	Rab9 prom act
N#Cc1ccsc1NC(=O)COC(=O)c1ccc(Br)o1	.	4%	.	.	-16%	.
C=CCn1c(C)cc(C(=O)COC(=O)C2CC(=O)N(Cc3ccccc3)C2)c1C (centres undefined)	12%	3%	2%	24µM*	3%	-7%
c1ccc2c3n(nc2c1)CCCO3	.	4%	0%	3%	-3%	-1%
COc1ccc(Nc2ccnc(Nc3ccc(OC)cc3)n2)cc1	15%	-4%	?	7.6µM*	-2%	?
CC(C)COc1cccc(C(=O)Nc2ccc(CN3CCOCC3)cc2)c1	.	-8%	3%	?	-5%	2%
CNC(=O)CSc1ncnc2c1cnn2-c1ccccc1	-15%	12%	15%	?	2%	?
CCN1CCN(c2nc(N)c([N+](=O)[O-])c(Nc3ccc(C)c(C)c3)n2)CC1	-14%	1%	-3%	-1%	-6%	1%
Cc1nn(-c2ccccc2)c(Cl)c1/C=N/NC(=O)c1cccnc1	?	9%	0%	13µM*	-2%	1%
COc1ccc(-n2cc(C(=O)Oc3cc(C)cc(C)c3)c3ccccc3c2=O)cc1	.	.	.	-1%	.	.
COc1cccc(C(=O)N2c3cc(C)ccc3C(C)(c3ccccc3)CC2(C)C)c1 (centres undefined)	-6%	.	.	5%	.	.
Nc1ccc(C(=O)N2N=C(c3ccccc3)CC2(O)C(F)(F)F)cc1 (centres undefined)	.	0%	15%	12µM*	-25%	2%
O=C(Nc1cccc([N+](=O)[O-])c1)Nc1cccs1	-19%	-8%	10%	27µM*	?	9%
COc1ccccc1N1CCN(S(=O)(=O)c2c(C)nc3sc(C)c(C)n3c2=O)CC1	.	.	.	6%	.	.
Cc1ccc2occ(-c3cc(-c4ccccc4)nc4c3COc3ccccc3-4)c(=O)c2c1	-24%	.	.	0%	.	.
O=C(Nc1nc(COc2ccccc2)cs1)C12CC3CC(CC(C3)C1)C2	-69%	?	12%	15µM*	.	23%
CCOC(=O)c1nn(-c2ccc3ccccc3c2)cc1O	13%	15µM*	?	8.5µM*	-2%	23%
Cc1ccc(C(=O)OCC(=O)NCCC2=CCCCC2)s1	13%	-1%	1%	-10%	7%	-5%
Cc1cccc(NC(=O)/C(C#N)=C/c2ccc(C)o2)c1	13µM*	.	.	9.5µM*	.	.
CCOC(=O)c1cc2c(nc1NC(=S)Nc1ccccc1)CC(C)(C)OC2	-1%	3%	4%	-1%	0%	-1%
CCC(C)NC(=O)c1cc(-c2ccc3c(c2)OCO3)on1 (centres undefined)	.	?	0.89µM*	3.4µM*	-11%	0.45µM*
NC(N)=N/N=C(/c1ccccc1)c1ccc(O)cc1O	-16%[9.22 µM]	.	.	.	.	.
C[C@@H](C(=O)Nc1ccc2ccccc2c1)[C@@H]1C[C@@]1(C)[C@@H](NS(=O)(=O)c1ccc(-c2ccccc2)cc1)c1ccccc1	-5%	.	.	.	.	.
